The text below walks through data of the supplement of paper PMC10849652.

Of roughly 7,900 targets only a part is listed; those with a hit were picked by preference. About 0.6% of all pairs of compound and target were hits. Values without a mark were called inactive.

Chain of UniProt P14618 (P14618 whole entry, looked up): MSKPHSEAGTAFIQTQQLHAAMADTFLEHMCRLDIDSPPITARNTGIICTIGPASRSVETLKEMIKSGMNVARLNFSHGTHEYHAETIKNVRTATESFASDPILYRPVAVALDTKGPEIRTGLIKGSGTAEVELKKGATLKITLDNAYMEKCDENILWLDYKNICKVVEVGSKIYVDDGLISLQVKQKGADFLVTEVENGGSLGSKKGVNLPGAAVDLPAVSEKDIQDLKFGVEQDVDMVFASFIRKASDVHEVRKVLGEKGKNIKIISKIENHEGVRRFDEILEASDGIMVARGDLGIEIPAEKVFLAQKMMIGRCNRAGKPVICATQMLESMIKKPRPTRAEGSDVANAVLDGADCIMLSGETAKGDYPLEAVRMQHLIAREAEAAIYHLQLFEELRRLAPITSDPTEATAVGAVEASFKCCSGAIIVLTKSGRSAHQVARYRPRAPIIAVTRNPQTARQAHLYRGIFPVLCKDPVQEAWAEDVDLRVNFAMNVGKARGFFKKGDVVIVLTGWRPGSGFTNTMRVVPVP
Chain of UniProt Q14671 (Q14671 whole entry, looked up): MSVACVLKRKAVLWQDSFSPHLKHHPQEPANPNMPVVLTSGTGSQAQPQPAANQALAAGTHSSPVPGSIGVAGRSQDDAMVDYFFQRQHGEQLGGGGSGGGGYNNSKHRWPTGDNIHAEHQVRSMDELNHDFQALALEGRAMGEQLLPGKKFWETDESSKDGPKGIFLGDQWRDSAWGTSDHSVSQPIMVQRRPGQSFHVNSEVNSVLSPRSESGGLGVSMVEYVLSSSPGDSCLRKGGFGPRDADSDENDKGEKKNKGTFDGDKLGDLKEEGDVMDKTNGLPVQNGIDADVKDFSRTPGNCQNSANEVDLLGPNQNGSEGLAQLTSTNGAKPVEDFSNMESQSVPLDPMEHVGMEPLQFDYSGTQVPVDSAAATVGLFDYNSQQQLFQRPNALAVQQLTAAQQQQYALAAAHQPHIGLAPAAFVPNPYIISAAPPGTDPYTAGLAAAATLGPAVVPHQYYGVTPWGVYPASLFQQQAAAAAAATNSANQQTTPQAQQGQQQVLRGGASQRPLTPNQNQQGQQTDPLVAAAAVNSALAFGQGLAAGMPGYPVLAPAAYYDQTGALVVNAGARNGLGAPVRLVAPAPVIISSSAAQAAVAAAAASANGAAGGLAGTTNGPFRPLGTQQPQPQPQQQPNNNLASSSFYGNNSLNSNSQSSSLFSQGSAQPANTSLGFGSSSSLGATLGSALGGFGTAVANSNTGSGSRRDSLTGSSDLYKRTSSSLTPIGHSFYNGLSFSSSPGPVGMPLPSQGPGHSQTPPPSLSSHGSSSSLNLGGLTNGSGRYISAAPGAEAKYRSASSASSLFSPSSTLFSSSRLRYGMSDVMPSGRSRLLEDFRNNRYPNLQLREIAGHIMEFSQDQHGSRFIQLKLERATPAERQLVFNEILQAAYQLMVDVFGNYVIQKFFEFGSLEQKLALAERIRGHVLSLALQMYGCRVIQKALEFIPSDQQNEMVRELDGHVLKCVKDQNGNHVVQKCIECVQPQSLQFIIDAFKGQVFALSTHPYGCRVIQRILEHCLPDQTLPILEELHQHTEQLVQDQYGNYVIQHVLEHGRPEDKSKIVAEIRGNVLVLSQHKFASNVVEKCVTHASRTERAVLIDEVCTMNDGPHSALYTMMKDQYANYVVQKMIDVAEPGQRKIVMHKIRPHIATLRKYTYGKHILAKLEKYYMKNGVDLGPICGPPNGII
Chain of UniProt Q8N2W9 (Q8N2W9 whole entry, looked up): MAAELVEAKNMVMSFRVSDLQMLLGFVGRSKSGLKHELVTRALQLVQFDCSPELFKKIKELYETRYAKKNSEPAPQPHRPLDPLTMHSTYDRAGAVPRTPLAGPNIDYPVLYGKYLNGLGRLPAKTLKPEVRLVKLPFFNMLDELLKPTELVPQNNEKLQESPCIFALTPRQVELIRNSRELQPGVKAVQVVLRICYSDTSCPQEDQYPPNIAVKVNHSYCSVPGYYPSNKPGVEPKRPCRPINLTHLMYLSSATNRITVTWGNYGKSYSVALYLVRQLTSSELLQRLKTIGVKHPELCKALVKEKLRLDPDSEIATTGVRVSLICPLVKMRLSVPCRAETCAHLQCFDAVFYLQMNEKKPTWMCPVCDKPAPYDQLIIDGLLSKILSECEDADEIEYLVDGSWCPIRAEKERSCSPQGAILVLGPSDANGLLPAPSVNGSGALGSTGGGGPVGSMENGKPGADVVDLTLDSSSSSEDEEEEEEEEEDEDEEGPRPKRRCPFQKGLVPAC
Chain of UniProt Q14442 (Q14442 whole entry, looked up): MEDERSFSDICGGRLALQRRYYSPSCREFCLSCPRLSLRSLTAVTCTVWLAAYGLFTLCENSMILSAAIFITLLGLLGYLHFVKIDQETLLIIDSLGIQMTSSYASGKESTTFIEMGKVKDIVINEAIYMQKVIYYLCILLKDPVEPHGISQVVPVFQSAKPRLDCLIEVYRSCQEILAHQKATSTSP
Chain of UniProt Q86UU1 (Q86UU1 whole entry, looked up): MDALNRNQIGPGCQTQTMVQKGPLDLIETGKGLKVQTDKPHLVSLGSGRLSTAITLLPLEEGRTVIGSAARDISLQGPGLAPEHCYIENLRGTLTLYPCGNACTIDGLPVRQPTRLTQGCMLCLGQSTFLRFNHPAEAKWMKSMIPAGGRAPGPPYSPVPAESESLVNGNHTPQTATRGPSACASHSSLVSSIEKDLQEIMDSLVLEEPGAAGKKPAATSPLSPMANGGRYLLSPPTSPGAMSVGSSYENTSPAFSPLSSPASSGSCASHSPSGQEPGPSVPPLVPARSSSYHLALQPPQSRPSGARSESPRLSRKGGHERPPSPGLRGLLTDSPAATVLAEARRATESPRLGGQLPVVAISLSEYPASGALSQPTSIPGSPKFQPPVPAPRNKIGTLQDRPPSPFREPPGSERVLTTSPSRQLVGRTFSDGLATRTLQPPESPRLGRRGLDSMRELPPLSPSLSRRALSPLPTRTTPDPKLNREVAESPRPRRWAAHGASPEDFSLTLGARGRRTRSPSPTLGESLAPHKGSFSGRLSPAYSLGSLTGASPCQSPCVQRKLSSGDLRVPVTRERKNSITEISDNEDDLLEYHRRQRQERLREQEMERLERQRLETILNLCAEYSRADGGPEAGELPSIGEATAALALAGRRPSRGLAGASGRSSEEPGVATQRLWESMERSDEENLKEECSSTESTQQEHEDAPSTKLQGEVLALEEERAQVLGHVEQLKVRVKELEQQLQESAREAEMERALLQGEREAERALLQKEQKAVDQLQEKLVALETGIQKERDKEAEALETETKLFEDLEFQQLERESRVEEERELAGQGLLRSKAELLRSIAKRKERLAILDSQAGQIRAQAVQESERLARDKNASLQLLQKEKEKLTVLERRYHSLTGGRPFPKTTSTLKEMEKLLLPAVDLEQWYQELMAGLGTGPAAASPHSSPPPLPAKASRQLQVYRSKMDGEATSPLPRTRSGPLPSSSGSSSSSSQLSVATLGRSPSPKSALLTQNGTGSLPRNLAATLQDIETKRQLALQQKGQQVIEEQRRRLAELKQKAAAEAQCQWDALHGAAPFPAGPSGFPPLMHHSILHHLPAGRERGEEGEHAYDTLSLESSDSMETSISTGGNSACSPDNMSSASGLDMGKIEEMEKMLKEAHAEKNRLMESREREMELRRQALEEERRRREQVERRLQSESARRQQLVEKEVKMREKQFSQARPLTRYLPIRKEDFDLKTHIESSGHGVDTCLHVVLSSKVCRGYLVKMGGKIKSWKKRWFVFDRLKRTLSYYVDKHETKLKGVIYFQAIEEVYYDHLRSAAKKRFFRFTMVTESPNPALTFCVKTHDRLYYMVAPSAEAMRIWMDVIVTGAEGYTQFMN
Chain of UniProt Q8NDX5 (Q8NDX5 whole entry, looked up): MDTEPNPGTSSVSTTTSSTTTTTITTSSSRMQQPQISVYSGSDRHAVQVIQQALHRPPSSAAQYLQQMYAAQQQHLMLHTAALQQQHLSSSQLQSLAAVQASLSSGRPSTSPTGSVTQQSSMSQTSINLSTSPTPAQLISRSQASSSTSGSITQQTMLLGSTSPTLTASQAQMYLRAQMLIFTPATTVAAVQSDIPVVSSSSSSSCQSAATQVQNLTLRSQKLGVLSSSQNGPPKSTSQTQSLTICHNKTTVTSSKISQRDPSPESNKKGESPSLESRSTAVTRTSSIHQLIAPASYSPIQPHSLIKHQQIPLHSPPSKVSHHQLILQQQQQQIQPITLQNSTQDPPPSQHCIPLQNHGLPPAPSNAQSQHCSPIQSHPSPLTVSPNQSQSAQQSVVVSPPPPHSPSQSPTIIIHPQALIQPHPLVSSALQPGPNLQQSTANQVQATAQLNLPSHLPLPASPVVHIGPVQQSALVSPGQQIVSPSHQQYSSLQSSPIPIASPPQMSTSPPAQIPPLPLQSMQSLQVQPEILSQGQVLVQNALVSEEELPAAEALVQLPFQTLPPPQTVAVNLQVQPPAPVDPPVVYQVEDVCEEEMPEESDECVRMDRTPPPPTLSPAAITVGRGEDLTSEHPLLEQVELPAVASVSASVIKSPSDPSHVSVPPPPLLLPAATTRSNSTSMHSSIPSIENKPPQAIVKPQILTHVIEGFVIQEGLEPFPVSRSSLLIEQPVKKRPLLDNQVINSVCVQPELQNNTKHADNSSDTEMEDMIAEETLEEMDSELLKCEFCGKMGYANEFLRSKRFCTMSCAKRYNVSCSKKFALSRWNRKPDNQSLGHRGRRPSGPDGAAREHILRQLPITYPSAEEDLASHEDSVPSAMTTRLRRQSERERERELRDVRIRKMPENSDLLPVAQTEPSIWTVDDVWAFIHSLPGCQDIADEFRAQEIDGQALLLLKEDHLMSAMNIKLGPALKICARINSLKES
Chain of UniProt Q15126 (Q15126 whole entry, looked up): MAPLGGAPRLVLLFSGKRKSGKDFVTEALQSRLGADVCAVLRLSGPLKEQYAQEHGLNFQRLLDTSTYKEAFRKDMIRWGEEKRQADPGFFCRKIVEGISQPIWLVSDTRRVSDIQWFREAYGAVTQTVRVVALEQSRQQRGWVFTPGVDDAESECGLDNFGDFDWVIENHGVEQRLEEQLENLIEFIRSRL

Compound in one experiment: C[C@@H](Oc1cc(-c2cnn(C3CCNCC3)c2)cnc1N)c1c(Cl)ccc(F)c1Cl [crizotinib]
The experiment is described as follows: log2 fold change, soluble protein after heating vs DMSO (PISA); higher = thermal stabilisation; K562 cells, 10 uM, 30 min; active = over 0.2 and 3.5 SD of the protein, either way, in both replicates (recomputed). Summed up:
(§1)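 Aliquots of K562 cells (2×10^6 cells/mL) treated with 10 μM compound for 30 min were heated for 3 min over 48°C-58°C. After pooling and extraction in PBS with 0.5% NP-40 at 4°C, soluble protein from a 21,000xg, 90 min spin was quantified by TMTpro 16plex LC-MS/MS with channel sums equalised. Thermal stability is expressed against control samples, from duplicates, as a log2 fold change.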
On to PSMC3 (UniProt E9PLG2), for which the log2 fold change was 0.168.
Regarding PDE4DIP (UniProt E9PS60), the log2 fold change was -0.225.
Still for that read-out and setting: under PCBP2 (UniProt F8VZX2) stands -0.273.
The same measure, in the same setting: under PDE4A (UniProt P27815) stands 0.055; under PSMA3 (UniProt H0YJ03), 0.081.
Same read-out and setting: in the case of PUM1 (UniProt Q14671) it was -0.079; in that of PHLDB1 isoform 2 (UniProt Q86UU1), -0.307; in that of PKM isoform 2 (UniProt P14618), -0.033.
As to PIGH (UniProt Q14442), the log2 fold change is -0.037.
On the same count and under the same terms, in the case of PPP2R5C isoform 2 (UniProt Q13362) it was 0.243.
On the same count and under the same terms, in the case of PSD3 (UniProt Q9NYI0) it was 0.071; in that of PIAS4 (UniProt Q8N2W9), -0.178.
The same measure, in the same setting: in the case of PSMD8 (UniProt K7ERW6) it was -0.021.
As to PCF11 (UniProt O94913), the log2 fold change was -0.137.
On to POLR2E (UniProt P19388), for which the log2 fold change is 0.112.
Still for that read-out and setting: under PSMA3 (UniProt G3V4X5) stands -0.277; under PTEN isoform 2 (UniProt P60484), 0.077.
Still for that read-out and setting: under PHC3 isoform 7 (UniProt Q8NDX5) stands -0.194.

Compound in the next experiment: C[C@@H]1COCCN1C2=NC(=NC(=C2)C3(CC3)S(=O)(=O)C)C4=C5C=CNC5=CC=C4
Described as above. Summed up: as §1
Regarding PMVK (UniProt Q15126), the log2 fold change was 0.02.
With PSMC3 (UniProt E9PLG2), the log2 fold change is 0.101.
As for PPP1R12C (UniProt Q9BZL4), the log2 fold change was -0.198.
Consider PDE4A (UniProt P27815), for which the log2 fold change was -0.102.
In the case of PRKD2 (UniProt M0R346), the log2 fold change was 0.241.
Turning to PHLDB1 isoform 2 (UniProt Q86UU1), the log2 fold change is 0.058.
On the same count and under the same terms, under PKM isoform 2 (UniProt P14618) stands -0.154.
As to PIGH (UniProt Q14442), the log2 fold change was -0.012.
Same read-out and setting: under POLB (UniProt P06746) stands -0.003; under PEX5 isoform 4 (UniProt P50542), -0.016.
In the case of PTPA (UniProt A6PVN8), the log2 fold change was 0.083.
The same measure, in the same setting: under PIAS4 (UniProt Q8N2W9) stands 0.047; under PCNX1 (UniProt Q96RV3), 0.257; under PMS2CL (UniProt Q68D20), -0.091.
The same measure, in the same setting: under POLR2E (UniProt P19388) stands -0.027; under PHC3 isoform 7 (UniProt Q8NDX5), 0.317.

Compound in the next experiment: C[C@H](C1=CC=C(C=C1)C(=O)NC2=C3C=CNC3=NC=C2)N
Described as above. In a few lines: as §1
In the case of PMVK (UniProt Q15126), the log2 fold change was 0.083.
The same measure, in the same setting: under PSMC1 (UniProt G3V4X1) stands 0.099; under PDE4DIP (UniProt E9PS60), 0.212.
Same read-out and setting: in the case of PCBP2 (UniProt F8VZX2) it was 0.234; in that of PDE4A (UniProt P27815), -0.171; in that of PSMA3 (UniProt H0YJ03), 0.099.
With PRR14L (UniProt Q5THK1), the log2 fold change is -0.072.
Still for that read-out and setting: under PUM1 (UniProt Q14671) stands -0.362; under PHLDB1 isoform 2 (UniProt Q86UU1), -0.043; under PIGH (UniProt Q14442), -0.179.
The same measure, in the same setting: under POLB (UniProt P06746) stands 0.036.
The same measure, in the same setting: in the case of PEX5 isoform 4 (UniProt P50542) it was 0.15; in that of PTPA (UniProt A6PVN8), 0.1; in that of PSD3 (UniProt Q9NYI0), -0.047.
For PSMD8 (UniProt K7EK21), the log2 fold change is 0.485.
On the same count and under the same terms, under PCF11 (UniProt O94913) stands 0.211; under POLR2E (UniProt P19388), 0.14; under PUF60 isoform 2 (UniProt Q9UHX1), -0.591.
Take PHC3 isoform 7 (UniProt Q8NDX5): the log2 fold change was 0.073.

Compound in another experiment: C[C@H](Nc1ncnc2nc[nH]c12)c1cc2cccc(Cl)c2c(=O)n1-c1ccccc1 [duvelisib]
The experiment is described as above. In a few lines: as §1
Consider PMVK (UniProt Q15126), for which the log2 fold change was -0.055.
Same read-out and setting: in the case of PSMC3 (UniProt E9PLG2) it was 0.245; in that of PPP1R12C (UniProt Q9BZL4), -0.011; in that of PCBP2 (UniProt F8VZX2), -0.147.
PSMA3 (UniProt H0YJ03): the log2 fold change is 0.092.
PUM1 (UniProt Q14671): the log2 fold change is -0.187.
On to PHLDB1 isoform 2 (UniProt Q86UU1), for which the log2 fold change is -0.759 (active).
As for PKM isoform 2 (UniProt P14618), the log2 fold change was -0.001.
Same read-out and setting: in the case of PIGH (UniProt Q14442) it was -0.034; in that of POLB (UniProt P06746), -0.178.
Still for that read-out and setting: in the case of PEX5 isoform 4 (UniProt P50542) it was -0.379.
Same read-out and setting: under PPP2R5B (UniProt Q15173) stands 0.16.
On to PAN2 (UniProt Q504Q3), for which the log2 fold change was -0.032.
Take PTPA (UniProt A6PVN8): the log2 fold change was -0.002.
The same measure, in the same setting: in the case of PIAS4 (UniProt Q8N2W9) it was 0.036; in that of POLR2E (UniProt P19388), -0.001; in that of PUF60 isoform 2 (UniProt Q9UHX1), 0.163.
